{"source": "ChEMBL document CHEMBL3988442", "about": "“University of Dundee, Small-Polar-MMV Screening Library” (2021)", "note": "The campaign covered roughly 48,000 compounds. About 13,000 (27%) showed an effect of 50% or more. This is one part of the list."}
{"tested_on": "Wolbachia pipientis", "assay": "Anti-Wolbachia Cell-Based Screen", "type": "functional", "design": "scale not given: in the data most compounds retested in dose-response had high values", "settings": "5 µM", "units": {"Percent Effect": "%"}}
{"compound": "CC(C)(C)n1nnnc1CN(CCc1ccccc1)Cc1ccccc1", "Percent Effect": 189.2}
{"compound": "C=C(C)CNC(=O)C1CCC(=O)N(C2CCCC2)C1", "note": "(stereo not given)", "Percent Effect": 15.65}
{"compound": "CN(C)CCN1C[C@@H]2CN(C(=O)C3CCOC3)C[C@@H]2C1=O.O=C(O)C(F)(F)F", "note": "(stereo not given in full)", "Percent Effect": -5.233}
{"compound": "O=C(O)C(F)(F)F.O=C(O)C(F)(F)F.O=C(c1ccccn1)N1Cc2nccn2CC(CN2CCOCC2)C1", "note": "(stereo not given)", "Percent Effect": -3.585}
{"compound": "CCS(=O)(=O)N(C)C1CCN(C(=O)c2cc(C)cc(C)c2)CC1", "Percent Effect": 4.174}
{"compound": "Cc1c(Cl)cccc1S(=O)(=O)NCc1cnc(N(C)C)n1C", "Percent Effect": -2.35}
{"compound": "CC(Cc1ccco1)NC(=O)CCn1cccn1", "note": "(stereo not given)", "Percent Effect": -2.22}
{"compound": "Cc1noc(CN(C)C(=O)c2n[nH]c(N)c2-c2ccccc2)n1", "Percent Effect": 101.7}
{"compound": "Cc1[nH]nc2ncc(C(=O)N3CCN(CC(C)C)CC3)cc12", "Percent Effect": 0.1242}
{"compound": "CC(C)c1noc(CNc2ccccc2CC(=O)N(C)C)n1", "Percent Effect": 6.812}
{"compound": "Cc1cc(NC(=O)c2ccc(C)c(F)c2)[nH]n1", "Percent Effect": 2.098}
{"compound": "CCN(Cc1ccoc1)C(=O)Nc1ccccc1CN(C)C(C)=O", "Percent Effect": -2.695}
{"compound": "O=C(CC1CCCCC1)N1C[C@H]2CC[C@@H]1CN(Cc1cccnc1)C2", "Percent Effect": -16.08}
{"compound": "CC1CCCN(C(=O)CCNS(=O)(=O)c2cccnc2)C1", "note": "(stereo not given)", "Percent Effect": 5.119}
{"compound": "COCCNC(=O)Cn1cc(OCc2ccccc2)c(=O)cc1CO", "Percent Effect": 143.5}
{"compound": "Cc1ccc(C)c(CS(=O)(=O)Cc2ccn(C)c(=O)c2)c1", "Percent Effect": 17.59}
{"compound": "Cn1ccnc1COc1ccc(CSc2nncn2C2CC2)cc1", "Percent Effect": -10.32}
{"compound": "COc1cc(CNC(C)c2nnc3n2CCC3)cc(OC)c1", "note": "(stereo not given)", "Percent Effect": 10.34}
{"compound": "Cc1ncsc1C(=O)NC1CCN(c2ncccc2C#N)CC1", "Percent Effect": 3.03}
{"compound": "CC(C)(C)n1ncc2c(=O)n(CC(=O)NCc3ccccc3)cnc21", "Percent Effect": 3.953}
{"compound": "N#CCSCCCN1CCN(C(=O)c2cccc(Cl)c2)CC1", "Percent Effect": 87.64}
{"compound": "CN(Cc1ccco1)C(=O)NC(Cn1ccnc1)C(C)(C)C", "note": "(stereo not given)", "Percent Effect": -3.966}
{"compound": "CCc1nc(C2CCCN2c2ncc(Br)cn2)no1", "note": "(stereo not given)", "Percent Effect": -1.956}
{"compound": "CC(=O)N1CCO[C@@H]2CN(S(=O)(=O)C3CC3)CC[C@@H]2C1", "Percent Effect": 114.1}
{"compound": "CN(C)CCn1c2c(ccc1=O)CCN(C(=O)c1ccoc1)CC2.O=C(O)C(F)(F)F", "Percent Effect": 107.6}
{"compound": "COc1ccccc1CNC1(CCO)CCOCC1", "Percent Effect": 8.279}
{"compound": "Cc1nccc(N2C[C@H](NC(=O)CNS(C)(=O)=O)[C@@H](C3CC3)C2)n1", "Percent Effect": -1.379}
{"compound": "Cc1ccc(F)c2c1CCCN2C(=O)Cc1c(C)nn(C)c1C", "Percent Effect": -7.331}
{"compound": "CC(C)n1nc(CNc2ncccn2)c2c1CN(C1CCOCC1)CC2.O=C(O)C(F)(F)F", "Percent Effect": 3.818}
{"compound": "CC(C)c1noc([C@@H]2C[C@H](NS(=O)(=O)Cc3ccccc3)CN2C)n1", "Percent Effect": -6.361}
{"compound": "CN(C)C(CNC(=O)OCC(F)(F)F)c1ccsc1", "note": "(stereo not given)", "Percent Effect": 23.12}
{"compound": "COCCN1CCCC(CN(C)c2nc3c(s2)c(C)nn3C)C1", "note": "(stereo not given)", "Percent Effect": -14.47}
{"compound": "CN1C(=O)[C@H]2CC[C@@H]1CN(Cc1cccc(OCc3ccccn3)c1)C2", "Percent Effect": -0.7428}
{"compound": "CCS(=O)(=O)CCn1ccc(NC(=O)CCc2cccc(C)c2)n1", "Percent Effect": -1.723}
{"compound": "O=C(NCC1(CO)CC1)c1ccccc1Br", "Percent Effect": -13.86}
{"compound": "CC(C)NC(=O)[C@@H]1C[C@@H]2CCN(Cc3ccoc3)C[C@H]2O1.O=C(O)C(F)(F)F", "Percent Effect": 74.8}
{"compound": "NC(=O)C1CCN(CCc2ccc(NCc3cscn3)cc2)CC1", "Percent Effect": 0.9786}
{"compound": "Cc1ccc(C(=O)N2CCCC(N)CC2)cc1N1CCNC1=O", "note": "(stereo not given)", "Percent Effect": -4.611}
{"compound": "CCc1cnc(N)nc1NCCn1cc(Cl)cn1", "Percent Effect": -1.568}
{"compound": "Cc1nc(O)c2nnn(C[C@H]3CCCN3C(=O)c3ccccc3F)c2n1", "Percent Effect": 81.62}
{"compound": "CC(C)n1cnc(C2CN(C)c3ccc(C(=O)NCC4CC4)cc32)n1", "note": "(stereo not given)", "Percent Effect": -10.28}
{"compound": "COc1ccc(CN2CCO[C@H]3[C@H](OCc4ccncc4)CC[C@@H]32)cc1.O=C(O)C(F)(F)F.O=C(O)C(F)(F)F", "Percent Effect": 132.4}
{"compound": "Cn1cc(CN2CCCC(CCc3c(F)cccc3F)C2)cn1", "note": "(stereo not given)", "Percent Effect": 4.691}
{"compound": "COc1cccc(CNC(C)c2ccc(-n3ccnc3)cc2)c1OC.Cl", "note": "(stereo not given)", "Percent Effect": 1.707}
{"compound": "O=C(CC1COCCN1C(=O)c1cscn1)c1ccccc1", "note": "(stereo not given)", "Percent Effect": 5.406}
{"compound": "O=C(O)C(F)(F)F.c1cc(CN2C[C@H](OCC3CCOCC3)[C@H]3COC[C@H]32)co1", "Percent Effect": 84.18}
{"compound": "CC(c1nc(C2CC2)no1)N1CCN(Cc2nnc(C3CC3)o2)CC1", "note": "(stereo not given)", "Percent Effect": 142.3}
{"compound": "CN(Cc1ccco1)[C@@H]1CN(Cc2ccc(F)cc2)[C@@H]2CCCO[C@H]12.O=C(O)C(F)(F)F.O=C(O)C(F)(F)F", "Percent Effect": 1.532}
{"compound": "CC(=O)Nc1nc(C(=O)N2CCCCC2Cn2cc(C)cn2)cs1", "note": "(stereo not given)", "Percent Effect": 67.59}
{"compound": "Cn1nc(C2CCCN(Cc3ccsc3)C2)c2nccnc21", "note": "(stereo not given)", "Percent Effect": -5.788}
{"compound": "COC(=O)Nc1ccc(CNc2cncc(-n3cccn3)n2)cc1", "Percent Effect": 97.69}
{"compound": "COCCO[C@@H]1CCN(C(=O)c2ccc(C)o2)[C@@H]1Cc1cccnc1.O=C(O)C(F)(F)F", "Percent Effect": 18.38}
{"compound": "CC(C)Cc1n[nH]c(C2CC(=O)N(CC(C)C)C2)n1", "note": "(stereo not given)", "Percent Effect": -3.52}
{"compound": "O=C(NC1CCCC1)c1nc2c(o1)CN(CCO)C2", "Percent Effect": 4.983}
{"compound": "c1c(-c2nc(CN3CCOCC3)no2)nnn1CC1CCCCC1", "Percent Effect": -29.06}
{"compound": "CN1[C@@H](c2ccccc2)[C@@H](C(=O)NCc2ccncc2)C[C@@]1(C)C(=O)O", "Percent Effect": 1.416}
{"compound": "CN(C)C(=O)COC[C@H]1CC[C@@H]2[C@@H](CCN2Cc2ccco2)O1.O=C(O)C(F)(F)F", "Percent Effect": 91.23}
{"compound": "COCCN1C[C@@H](C)[C@@]2(COCCN(C(=O)Cc3ccccc3)C2)C1.O=C(O)C(F)(F)F", "Percent Effect": -3.108}
{"compound": "COc1c(F)cccc1C(=O)N(C)Cc1nc(-c2ccccn2)no1", "Percent Effect": -5.196}
{"compound": "COCCN1CCC2(CCC1=O)CN(c1ccnc(SC)n1)CCN2C", "note": "(stereo not given)", "Percent Effect": 3.783}
{"compound": "O=C(O)C(F)(F)F.O=S(=O)(c1ccccc1)N1C[C@@H]2COC[C@]2(CN2CCOCC2)C1", "Percent Effect": 14.04}
{"compound": "O=C1CCCCN1CC(=O)N1CCCC(c2ccccc2)C1", "note": "(stereo not given)", "Percent Effect": -3.382}
{"compound": "Cl.Fc1ccccc1CNc1ccnc(C2CCNCC2)c1", "Percent Effect": 96.16}
{"compound": "NC(=O)CS(=O)(=O)Cc1ccc(OCc2ccc(F)cc2)cc1", "Percent Effect": -22.33}
{"compound": "CCN(CC)C1COc2c(cc(Br)c(C)c2Br)C1=O", "note": "(stereo not given)", "Percent Effect": 114.2}
